Screening data as filed in PubChem.
V-ATPase pH = yeast V-ATPase proton transport regulation by pHLuorin; S. cerevisiae, pHLuorin cytosolic pH fluorescence; response, % at 10 µM; actives 0.37% (n = 350,000); AID 504577; in the data active means response mostly above about 7.3%, no sharp cut-off; inactive means mostly below about 5.4%; further: actives read high
tim10-1 inh = growth inhibitors of tim10-1 mutant yeast; S. cerevisiae tim10-1 ts strain growth, BacTiter-Glo, 24 h; inhibition, % at 20 µM; AID 463190; actives 2.2% (n = 330,000);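 active means inhibition of at least 40%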;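 further: mutant grown at 25 °C; 0% = DMSO wells with yeast and 100% = wells holding no yeast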
TIM10 inh = growth inhibitors of TIM10 yeast strain. S. cerevisiae TIM10 strain growth, BacTiter-Glo luminescence, 24 h. AID 463195. actives 1.4% (n = 330,000). inhibition, % at 10 µM;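 active means inhibition of 40% or more at the single tested concentration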;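 further: wild-type TIM10 isogenic control strain grown at permissive 25 °C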
PfHsp90 yeast 2 = growth inhibition of yeast expressing Plasmodium Hsp90; S. cerevisiae expressing PfHsp90, BacTiter-Glo ATP, 48 h; yeast lacking PDR1 and PDR3 efflux regulators; inhibition, % at 9.4 µM; actives 0.32% (n = 310,000); AID 504621;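 active means every replicate shows inhibition above about 80%, whatever the replicate mean, limit read from the data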;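 further: 0% = DMSO neutral controls and 100% = 20 µM radicicol positive controls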
tim23-1 inh = tim23-1 yeast growth inhibition | S. cerevisiae tim23-1 growth, BacTiter-Glo luminescence, 24 h | inhibition, % at 20 µM | actives 1.3% (n = 330,000) | AID 463212;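 active means growth inhibition of the mutant yeast at or above 50%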;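 further: temperature-sensitive mutant grown at 25 °C; plate controls were DMSO-treated mutant yeast for no effect and medium wells lacking yeast for full effect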
tim10-1 confirm = tim10-1 yeast growth inhibition, confirmed; actives 56% (n = 7,400); shares compounds with tim10-1 inh; S. cerevisiae tim10-1 ts strain growth, BacTiter-Glo, 24 h; inhibition, % at 20 µM; AID 463213;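 active means inhibition of yeast growth at or above a set limit in either of two repeat tests at 20 µM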;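 further: tim10-1 mutant grown at permissive 25 °C to find synthetic lethal compounds; 0% = DMSO yeast wells and 100% = medium wells without yeast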
TIM10 conf = confirmation of TIM10 yeast growth inhibitors. inhibition, % at 10 µM. shares compounds with TIM10 inh. S. cerevisiae tim10 strain growth, BacTiter-Glo luminescence, 24 h. actives 63% (n = 4,600);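 active means inhibition of yeast growth at or above a set limit in either of two replicates at 10 µM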;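 further: this counterscreen used the strain with wild-type TIM10; 0% = yeast with DMSO and 100% = medium wells lacking yeast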
tim23-1 confirm = confirmation of tim23-1 mutant yeast growth inhibitors; shares compounds with tim23-1 inh; S. cerevisiae tim23-1 growth, BacTiter-Glo luminescence, 24 h; inhibition, % at 20 µM; actives 83% (n = 4,400); AID 463218;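 active means inhibition above about 39% in either of two replicate wells at 20 µM, limit read from the data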;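 further: temperature-sensitive tim23-1 mutant grown at 25 °C; 0% = DMSO wells with yeast and 100% = medium wells without yeast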
An asterisk follows results filed as active; . = no result shown. Hits are enriched below; roughly 3.7% of the tested compounds scored in any of these assays.

SMILES	V-ATPase pH	tim10-1 inh	TIM10 inh	PfHsp90 yeast 2	tim23-1 inh	tim10-1 confirm	TIM10 conf	tim23-1 confirm
Cc1oc(=O)c(NC(=O)c2ccccc2)cc1C(=O)c1ccccc1	5	62*	53*	.	57*	61*	55*	60*
C/C(CC(=O)Nc1ccc2ccccc2c1)=N\NC(=O)c1cnccn1	-3	30	1	12	33	.	.	.
N/C(=N\OC(=O)c1cccc(Cn2cc(C(F)(F)F)ccc2=O)c1)c1ccc(Cl)cc1	0	44*	3	12	51*	56*	.	60*
O=C(COC(=O)c1cc(S(=O)(=O)N2CCCCC2)ccc1N1CCOCC1)NC1CCS(=O)(=O)C1 (configuration not stated)	3	13	-4	-6	-1	.	.	.
Oc1c(Br)cc(Br)cc1CNc1ccc(F)cc1	1	35	22	8	21	.	.	.
CCN(CC)S(=O)(=O)c1cccc(C(=O)NC2CCCCC2)c1	-1	17	3	-18	19	.	.	.
Cc1cc(OCCSc2nnc(-c3cccs3)n2C)ccc1Cl	1	26	38	-4	44	.	.	.
CCOc1ccc(N2C(=O)CC(NCC#N)C2=O)cc1 (configuration not stated)	-6	24	-6	7	-7	.	.	.
C[C@@H]1CN([C@@H](C)CO)C(=O)CCCn2nncc2CO[C@H]1CN(C)S(=O)(=O)c1ccc(Oc2ccccc2)nc1	2	.	.	.	.	.	.	.
c1csc(-c2csc3nc(CN4CCOCC4)nc(NCc4ccc5c(c4)OCO5)c23)c1	0	46*	47*	-2	54*	38*	38*	51*
FC(F)(F)c1cccc(Oc2nc(-c3ccccc3)nnc2C(F)(F)F)c1	1	54*	46*	.	55*	48*	38*	46*
O=C(NCCN1C(=O)S/C(=C\c2ccc(Cl)cc2Cl)C1=O)C1=COCCO1	3	41*	47*	-1	57*	47*	48*	67*
CCCc1[nH]nc2c1C(c1ccc(OC)cc1OC)C(C#N)=C(N)O2 (configuration not stated)	-1	44*	47*	-4	51*	36*	37*	50*
C=CCOn1c(=O)c(-c2cccs2)[n+]([O-])c2ccccc21	3	53*	41*	.	61*	21	33*	70*
CCNC(=S)N/N=C1\CCCCc2ccccc21	1	31	17	-18	46	.	.	.
Cc1ccc(-n2nc3c(=O)n(CC(=O)NC(C)CCc4ccccc4)nc(C)c3c2C)cc1 (configuration not stated)	-4	16	-27	-4	-10	.	.	.
N#C/C(=C/c1ccccc1[N+](=O)[O-])C(=O)NCc1ccco1	1	52*	60*	10	60*	45*	-25	54*
Cc1cc(C(=O)N/N=C/C=C/c2ccccc2[N+](=O)[O-])c(C)o1	-3	45*	56*	15	55*	44*	41*	57*
Cc1cc(C)n(/N=C/c2cc(Cl)cc(Cl)c2O)c(=O)c1	-7	48*	25	-44	61*	12	.	72*
N#C/C(N=Nc1ccccc1O)=N\Nc1ccccc1O	-2	65*	13	20	82*	60*	.	66*
COc1ccc(/C(N)=N/OC(=O)CCC2CCCC2)cc1	-1	60*	54*	7	65*	56*	53*	67*
CN1CCN(Cc2c(O)ccc3cc(Br)ccc23)CC1	.	30	1	.	17	.	.	.
Cc1cccc2c1N(CCOc1ccccc1Cl)C(=O)C2=O	11	51*	27	27	56*	19	.	-30
Cc1nn2c(NCc3ccccn3)cc(C(C)C)nc2c1-c1ccccc1	0	45*	64*	5	60*	49*	68*	61*
O=Nc1c(-c2cccc([N+](=O)[O-])c2)nc2ncccn12	.	91*	84*	.	89*	91*	98*	73*
SMILES	V-ATPase pH	tim10-1 inh	TIM10 inh	PfHsp90 yeast 2	tim23-1 inh	tim10-1 confirm	TIM10 conf	tim23-1 confirm
CC(=O)N1c2c(cc(Br)cc2S(=O)(=O)NCc2ccc(C)cc2)CC1C (configuration not stated)	-1	13	18	-5	30	.	.	.
O=C(/C=C/c1cccc([N+](=O)[O-])c1)c1cccs1	3	57*	69*	93*	52*	52*	72*	49*
Cc1ccc(Sc2ccc(NC(=O)CCl)cc2)cc1C	1	50*	40*	-10	66*	52*	39*	76*
Cc1noc(C)c1C(=O)N(CC(=O)Nc1ccccc1Br)Cc1ccco1	6	3	3	10	18	.	.	.
O=C(Nc1ccc(Oc2ccccc2)nc1)C1CCCCN1Cc1ccco1 (configuration not stated)	-12	-4	-5	3	14	.	.	.
N#C/C(=C\c1ccccc1[N+](=O)[O-])C(=O)NCc1ccccc1	2	49*	46*	3	71*	54*	51*	74*
N#C/C(=C\c1cccs1)C(=O)Nc1ccccn1	-3	-21	-15	2	3	.	.	.
O=C(COC(=O)c1cc(Br)ccc1O)Nc1cc(S(=O)(=O)N2CCCC2)ccc1Cl	-1	.	.	-12	.	.	.	.
COc1ccc(-c2cc(C(=O)N3CCCCCC3)c3ccccc3n2)c(OC)c1	2	42*	22	9	54*	22	.	48*
O=[N+]([O-])c1ccc(/C=N/NC(=S)Nc2ccccc2F)o1	2	56*	43*	-8	55*	47*	-6	58*
COc1ccc(-c2cc(-c3ccccc3O)[nH]n2)cc1OC	0	17	29	.	25	.	.	.
N/C(=N\OC(=O)c1cccc(Br)c1)c1ccccc1	-1	66*	83*	4	83*	58*	86*	73*
CC(=O)Nc1ccc(NS(=O)(=O)c2ccc(-c3cnc(C4CC4)o3)cc2)cc1	0	12	-1	-14	12	.	.	.
COc1cccc(C(C(=O)NCC2CCCO2)N(C(=O)Cn2nnc3ccccc32)c2ccc(NC(C)=O)cc2)c1OC (configuration not stated)	5	17	-4	11	16	.	.	.
O=C(Nc1sc2c(c1C(=O)O)CCC2)C(=O)N1CCOCC1	0	-5	-5	-14	-6	.	.	.
O=C(CCC(=O)Nc1ccc(Cl)cc1Cl)N/N=C/c1ccc([N+](=O)[O-])o1	.	64*	45*	.	92*	43*	51*	88*
COc1ccc(/C(N)=N/OC(=O)CCc2ccccc2)cc1	1	26	33	-12	49	.	.	.
C=CCNc1nc(C(=O)OCC(=O)NCc2cccc(Cl)c2)cs1	-2	11	2	5	11	.	.	.
